From PubChem BioAssay AID2685 (National Center for Advancing Translational Sciences (NCATS), 2010)
In all, about 320,000 compounds went through this assay and about 2,100 (0.66%) were called active. Not shown: some 53% with an inconclusive outcome. Calls follow the shape of the dose curve; as a rule, active = well fitted inhibition curve with a large enough effect in the signal ratio, with a control signal flat (not every such curve was filed as active); inconclusive = small, poorly fitted or top-dose-only effect, or effect the other way, or a change in a side signal; inactive = flat fitted curve, though single readings scatter; the % refers to the signal ratio. Many of the other results were omitted from the sample, so actives are more common in it than they were.

Experiment: qHTS Assay for Lipid Storage Modulators in Drosophila S3 Cells;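 as to cell number change: cells counted by Cell Tracker Red CMTPX staining in the red channel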; as to lipid storage change, negative = inhibition: % is scaled to controls: 0 for no effect and ±100 for the full control effect
Settings: BODIPY lipid droplet fluorescence, 18-24 h, cells fed with added oleic acid; cell number change: measured here: cell count max response; series mostly up to 46.1 µM; lipid storage change, negative = inhibition: at the top concentration
Excerpt: NIH Molecular Libraries Probe Production Centers Network [MLPCN] NIH Chemical Genomics Center [NCGC] MLPCN Grant: 1 R03 MH085686-01 Assay Submitter (PI): Beller, Mathias; Max-Planck-Institut fur Biophysikalische Chemie NCGC Assay Overview: Storing lipids as a reservoir for energy or the anabolism of elementary metabolites is a common feature of probably all cells and is conserved from bacteria to humans. The universal cellular lipid storage organelle is the so-called lipid storage droplet (LD). Although ubiquitous, LDs share a simple structure composed of a hydrophobic core that harbors the storage lipids, which is shielded by a droplet-specific phospholipid monolayer to which proteins are attached. The current model of LD biogenesis involves an incorporation of the lipid core into the membrane leaflets of the endoplasmic reticulum (ER) followed by a subsequent budding-like maturation of a LD, which ultimately pinches off. Once released, LD volume can increase by localized lipogenesis or fusion of existing droplet. Storage lipids are re-mobilized enzymatically by lipase activity. Lipase regulation in the adipocyte is heavily studied and involves multiple components including catecholamine signaling, the LD-associated proteins Perilipin and comparative gene identification (CGI-58) and at least two lipases named hormone sensitive lipase (HSL) and adipocyte triglyceride lipase (ATGL). LD regulation outside of the adipocyte is poorly understood and only few components are known. However, there is an urgent need to learn more about ectopic fat depots as mislocalized storage of lipids, for example in the liver or muscle, is an eminent health problem associated with insulin resistance or the metabolic syndrome. We developed a laser-scanning cytometer assay to enable 1,536-well screening and combined the results of the small molecules screen with an RNAi database based on lipid storage.
Triacsin C (Sigma-Aldrich T-4540), an inhibitor of long-chain fatty acyl CoA synthetase that blocks synthesis of triglycerides, was used as a positive control for lipid under-storage. A total of 23 nL of compound solution of different concentrations were transferred to the assay plates using a Kalypsys pin tool equipped with a 1,536-pin array containing 10-nL slotted pins (FP1S10, 0.457-mm diameter, 50.8 mm long; V&P Scientific). One microliter of oleic acid (400 uM) was added, and the plate was lidded with stainless steel rubber gasket lined lids containing pinholes. […] Fluorescence was detected by excitation of the fluorophores with a 488-nm laser on an Acumen Explorer (TTP Lab Tech). The total intensity in channel 2 (500-530 nm) reflected lipid droplet accumulation. Cells were detected using channel 3 (575-640 nm) with 5-um width and 100-um depth filters. The ratio of the number of objects in PMT channel 2 over the number of objects in PMT channel 3 was also calculated. Percent activity was computed relative to an internal control (100% inhibited lipid droplet deposition due to the presence of 20 uM Triacsin C), which was added to 32 wells/plate.
Potency is read from the fitted curve at half-maximal effect.

Row | Compound | lipid storage change, negative = inhibition | cell number change [%] | Potency | outcome
1 | COc1ccccc1C(=O)C1CCCN(Cc2cnc(C)s2)C1 (configuration not stated) | 2.31% (inactive) | 3.73 |  | 
2 | O=C1Nc2ccc(Br)cc2C(c2ccccc2)=NC1O (configuration not stated) | -3.23% (inactive) | 22.1 |  | 
3 | CN(C)C(=O)Oc1cccc(NC(=O)c2ccccc2C(F)(F)F)c1 | -14.6% (inactive) | -0.228 |  | 
4 | CCCCOc1ccc(CC2C(=O)N(C)C(=O)N(C)C2=O)cc1 | 13.1% (inactive) | -19.6 |  | 
5 | Cc1cc(NCCN)nc2ccccc12 |  | 15.7 |  | inactive
6 | CCCCn1c(O)c(C(CC)=Nc2ccc(C(=O)O)cc2)c(=O)[nH]c1=O | 5.22% (inactive) | 5.66 |  | 
7 | COc1ccccc1CNCCc1ccc(F)cc1 | -8.79% (inactive) | -5.32 |  | 
8 | CCC(=NCCO)c1c(O)n(-c2ccccc2)c(=O)[nH]c1=O |  | -16.7 | 20.6 µM (active) | 
9 | CCCCCn1c(=O)c(C(=O)Nc2ncccc2C)c(O)c2ccccc21 | 20.1% (inactive) | -11.8 |  | 
10 | Cn1c(O)c(C=NC2CCCCC2)c(=O)[nH]c1=S | 4.55% (inactive) | 4.27 |  | 
11 | CS(=O)(=O)NCc1nnc2n1-c1ccc(Cl)cc1C(c1ccccc1)=NC2 | 4.56% (inactive) | 13.6 |  | 
12 | COc1cc(/C=C2\C(=O)NC(=O)N(c3ccccc3)C2=O)cc(OC)c1OC |  |  | 0.731 µM (active) | 
13 | Cc1c(NC(NC(=O)CF)C(Cl)(Cl)Cl)c(=O)n(-c2ccccc2)n1C (configuration not stated) | -0.0201% (inactive) | 8.45 |  | 
14 | CCN1CCN(C(=O)Cc2ccccc2OC)CC1 | 6.25% (inactive) | 5.49 |  | 
15 | Cc1ccsc1C(=O)C1CCCN(CCO)C1 (configuration not stated) | 15.5% (inactive) | -5.68 |  | 
16 | O=C(Nc1ccc(Cl)c(Cl)c1)c1ccco1 |  | 4.2 | 14.6 µM (active) | 
17 | CCC(C)n1c(O)c(C=NCCN2CCOCC2)c(=O)[nH]c1=S (configuration not stated) | -7.01% (inactive) | 0.504 |  | 
18 | O=C(Nc1ccc(Cl)cc1C(=O)c1ccccc1)c1ccco1 | 1.66% (inactive) | 16.6 |  | 
19 | CCC(=NCc1ccco1)c1c(O)n(-c2ccccc2)c(=O)[nH]c1=O | 15.4% (inactive) | 12.1 |  | 
20 | Cc1cc(/C=C2\C(=O)NC(=O)N(c3ccccc3)C2=O)c(C)n1-c1ccc(C(=O)O)c(Cl)c1 | 14.6% (inactive) | -8.5 |  | 
21 | CCCCCCn1c(=O)c(C(=O)Nc2ncccc2O)c(O)c2ccccc21 |  | -21.9 | 7.31 µM (active) | 
22 | O=C(COc1ccc(Cl)cc1)N(c1ccccc1Cl)C1CN2CCC1CC2 (configuration not stated) | 17.1% (inactive) | -2.19 |  | 
23 | COc1cc(/C=C2\C(=O)NC(=O)N(c3ccc(C)cc3)C2=O)cc(OC)c1O | -2.05% (inactive) | 15 |  | 
24 | CCOC(=O)c1c(C=O)c2ccccc2n1Cc1ccccc1 | 17.4% (inactive) | 3.55 |  | 
25 | Cc1ccc(C(=O)N/C(=C\Cl)P(=O)(c2ccccc2)c2ccccc2)cc1 | -14.3% (inactive) | 0.754 |  | 

Row | Compound | lipid storage change, negative = inhibition | cell number change [%] | Potency | outcome
26 | CC(=O)O[C@@H]1[C@H]2CC[C@@H]3[C@]1(C[C@@H](OC(C)=O)[C@@]1(O)C([C@@H]4O[C@@H]4C1(C)C)[C@]3(C)O)C[C@@]2(C)O (some centres not stated) | -9.14% (inactive) | -2.47 |  | 
27 | Cc1cc2oc(=O)cc(-c3cc4ccccc4o3)c2cc1OC(=O)N(C)C |  | 20.3 | 18.4 µM (active) | 
28 | COC(=O)C1=C(c2ccccc2OCc2ccccc2)C[C@@H]2CC[C@H]1N2C(=O)NCc1ccc(N(C)C)cc1 |  | -7.57 | 23.1 µM (active) | 
29 | Cc1ccc(CN2C(=O)CN=C(c3ccccc3)c3ccccc32)cc1 |  | 11.7 | 10.3 µM (active) | 
30 | O=C(CN1C(=O)CN=C(c2ccccc2)c2ccccc21)NCc1ccco1 |  | 7.88 |  | inactive
31 | CN1CCc2c([nH]c3ccccc23)C1 | -12% (inactive) | -7.02 |  | 
32 | CCC(=NCCO)c1c(O)n(-c2ccc(Cl)cc2)c(=O)[nH]c1=O | 2.83% (inactive) | 11.3 |  | 
33 | CCCCCCN=C(C)c1c(O)n(CCCC)c(=O)[nH]c1=O | 13.5% (inactive) | 0.489 |  | 
34 | O=C1N(c2ccccc2)C(c2cccnc2)N2CCCN12 (configuration not stated) | -3.46% (inactive) | -11.1 |  | 
35 | CCOC(=O)c1ccc(N=C(c2ccccc2)c2c(O)n(C)c(=O)n(C)c2=O)cc1 | -0.0351% (inactive) | 1.32 |  | 
36 | COc1ccc(C(=O)C2CCCN(CCO)C2)c(C)c1 (configuration not stated) |  | -6.32 | 0.82 µM (active) | 
37 | COc1cc(C=C2C(=O)NC(=O)NC2=O)cc(OC)c1OC | 7.23% (inactive) | 8.46 |  | 
38 | O=C1NC(=O)C(Cc2cccs2)C(=O)N1 |  | -13 | 25.9 µM (active) | 
39 | OC1(CN2CCOCC2)C2CC3CC(C2)CC1C3 (configuration not stated) |  | -6.79 | 8.2 µM (active) | 
40 | CCN(CC)c1nc2c(C)cccn2c(=O)c1C=C1C(=O)NC(=O)NC1=O | 2.13% (inactive) | 3.76 |  | 
41 | CC(=O)N(C1=NCCCS1)c1ccc(Cl)cc1 | 4.02% (inactive) | -2.46 |  | 
42 | O=C1NC(=O)N(Cc2cccs2)C(=O)/C1=C/c1ccc(N2CCOCC2)cc1 | -2.73% (inactive) | -3.62 |  | 
43 | CN1C(=O)C(Cc2cccs2)C(=O)N(C)C1=O | -6.34% (inactive) | 1.68 |  | 
44 | Cc1ccc2c(c1)C1CN(C)CCC1N2C(=O)c1cccnc1Cl (configuration not stated) | 7.31% (inactive) | -4.72 |  | 
45 | CC(=O)Nc1ccccc1OC(=O)N1CCOCC1 |  |  | 18.4 µM (active) | 
46 | CC(=O)N(C1=NCCCS1)c1ccc(F)cc1 |  | -2.11 | 16.4 µM (active) | 
47 | COC(=O)C1=C(c2ccc(-c3ccccc3)c(F)c2)C[C@@H]2CC[C@H]1N2C(=O)NCC1CC1 | 4.03% (inactive) | -12.8 |  | 
48 | Cn1c(O)c(C=NC2CCN(Cc3ccccc3)CC2)c(=O)[nH]c1=O | -10% (inactive) | -0.367 |  | 
49 | COc1ccc2ccc(O)c(CN3CC=C(c4ccccc4)CC3)c2c1 | -22% (inactive) | 13.7 |  | 
50 | CCCCn1c(O)c(C(C)=NCCc2ccccc2)c(=O)[nH]c1=O |  |  |  | inactive
